Measurements as given in the supplement of paper PMC11482750.
± gives the standard deviation of the averaged measurements.

Each target was assayed with C=CCN=C=S [allyl isothiocyanate] (assay: control-subtracted net OSN firing rate; higher = stronger neuronal activation). Conditions: odorant dilution (vol/vol): 1/100.
Method in brief: (§1)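 Values are replicate means from single sensillum recordings of palp or antennal olfactory sensory neurons. Recordings used 1–5-day-old fed female flies, either Scaptomyza species or D. melanogaster wild-type, mutant or at1 empty-neuron lines carrying Or42a homologs, stimulated with 1 s pulses of odorant (1:100 vol/vol in mineral oil or dimethyl sulfoxide, 20 μl on filter paper) into 16 ml/min filtered air. Spikes in a 0.5 s window beginning 0.2 s after onset were background-subtracted, doubled and corrected for solvent.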

Target | control-subtracted net OSN firing rate [spikes/s]
Or67dGal4, UAS-Dmel Or42a at1 | 94.3 ± 58
Or67dGal4, UAS-Sfla Or42a2 at1 | 39.7 ± 29
S. montana pb1a-like | 126 ± 16
Canton-S (D. melanogaster) pb1a | 134 ± 36
S. flava pb3a-like | 6 ± 8.3
Canton-S (D. melanogaster) pb3b | -3.33 ± 8.2
Canton-S (D. melanogaster) pb1b | -8.93 ± 11
S. hsui pb1b-like | -15 ± 6.4
S. hsui pb2b-like | 0.667 ± 4.1
S. pallida pb1a-like | 109 ± 21
Canton-S (D. melanogaster) pb2a | 1.69 ± 6.9
S. montana pb2b-like | 2 ± 4.2
S. flava pb2a-like | -1.67 ± 6.9
S. montana pb3a-like | 9.67 ± 6.5
S. montana pb2a-like | 0.667 ± 4.1
S. pallida pb2a-like | 9 ± 9.5
S. flava pb3b-like | 2 ± 14
S. pallida pb3a-like | -6.33 ± 7

Target | control-subtracted net OSN firing rate [spikes/s]
S. pallida pb2b-like | 2.33 ± 5.3
S. hsui pb2a-like | -2 ± 4.7
S. flava pb2b-like | -0.333 ± 12
Canton-S (D. melanogaster) pb3a | 7.56 ± 4.9
S. flava pb1a-like | 123 ± 14
Or67dGal4, UAS-Sfla Or42a3 at1 | 127 ± 27
S. flava pb1b-like | -21 ± 16
Or67dGal4, UAS-Spal Or42a at1 | 201 ± 39
S. montana pb3b-like | 3 ± 7.9
S. montana pb1b-like | -19 ± 14
S. pallida pb3b-like | -5.67 ± 14
Canton-S (D. melanogaster) pb2b | -1.54 ± 9
S. hsui pb1a-like | 124 ± 17
S. hsui pb3a-like | 0 ± 12
Or67dGal4, UAS-Sfla Or42a4 at1 | 131 ± 22
S. hsui pb3b-like | -2.67 ± 4.5
S. pallida pb1b-like | -11 ± 11

The targets below were run with CC(C)CN=C=S [isobutyl isothiocyanate] in the same assay as above. Conditions: odorant dilution (vol/vol): 1/100.
Method in brief: as §1

Target | control-subtracted net OSN firing rate [spikes/s]
Or67dGal4, UAS-Dmel Or42a at1 | 5.33 ± 7.7
Or67dGal4, UAS-Sfla Or42a2 at1 | -2 ± 3.1
S. montana pb1a-like | 110 ± 18
Canton-S (D. melanogaster) pb1a | 0.222 ± 8.7
S. flava pb3a-like | 4.67 ± 6.8
Canton-S (D. melanogaster) pb3b | -1.5 ± 9.8
Canton-S (D. melanogaster) pb1b | 1.33 ± 9.2
S. hsui pb1b-like | -3.33 ± 8.7
S. hsui pb2b-like | 7 ± 8.2
S. pallida pb1a-like | 26 ± 12
Canton-S (D. melanogaster) pb2a | 1.43 ± 7.3
S. montana pb2b-like | 3.67 ± 5.3
S. flava pb2a-like | 0.667 ± 5.8
S. montana pb3a-like | 5 ± 8.5
S. montana pb2a-like | 1.67 ± 4.5
S. pallida pb2a-like | 5.33 ± 6.4
S. flava pb3b-like | -3.67 ± 24
S. pallida pb3a-like | -5.67 ± 5.8

Target | control-subtracted net OSN firing rate [spikes/s]
S. pallida pb2b-like | 6 ± 4
S. hsui pb2a-like | 2 ± 7.3
S. flava pb2b-like | -4.33 ± 14
Canton-S (D. melanogaster) pb3a | 1.5 ± 6
S. flava pb1a-like | 107 ± 32
Or67dGal4, UAS-Sfla Or42a3 at1 | 77.7 ± 25
S. flava pb1b-like | -26.3 ± 24
Or67dGal4, UAS-Spal Or42a at1 | 42.2 ± 14
S. montana pb3b-like | -0.667 ± 7.8
S. montana pb1b-like | -18 ± 11
S. pallida pb3b-like | -4 ± 7.9
Canton-S (D. melanogaster) pb2b | -0.286 ± 8.4
S. hsui pb1a-like | 10 ± 5.1
S. hsui pb3a-like | -4.33 ± 7.9
Or67dGal4, UAS-Sfla Or42a4 at1 | 87 ± 27
S. hsui pb3b-like | -1.33 ± 3.9
S. pallida pb1b-like | -8.67 ± 14

Each target was assayed with CCC(C)N=C=S [sec-butyl isothiocyanate] in the same assay as above. Conditions: odorant dilution (vol/vol): 1/100.
Method in brief: as §1

Target | control-subtracted net OSN firing rate [spikes/s]
Or67dGal4, UAS-Dmel Or42a at1 | 4.33 ± 11
Or67dGal4, UAS-Sfla Or42a2 at1 | -1.71 ± 6.6
S. montana pb1a-like | 48.3 ± 20
Canton-S (D. melanogaster) pb1a | 3.56 ± 4.9
S. flava pb3a-like | 0.333 ± 11
Canton-S (D. melanogaster) pb3b | 1.33 ± 7
Canton-S (D. melanogaster) pb1b | -0.667 ± 9.4
S. hsui pb1b-like | 4.33 ± 7.4
S. hsui pb2b-like | 5.33 ± 6.3
S. pallida pb1a-like | 17.3 ± 13
Canton-S (D. melanogaster) pb2a | 5.43 ± 6.9
S. montana pb2b-like | 4.33 ± 6.2
S. flava pb2a-like | 3 ± 7.8
S. montana pb3a-like | 1 ± 7.9
S. montana pb2a-like | 3 ± 10
S. pallida pb2a-like | 10.7 ± 9.5
S. flava pb3b-like | -3.33 ± 16
S. pallida pb3a-like | -5 ± 14

Target | control-subtracted net OSN firing rate [spikes/s]
S. pallida pb2b-like | 8.33 ± 3.4
S. hsui pb2a-like | 2 ± 4.7
S. flava pb2b-like | -0.333 ± 6.4
Canton-S (D. melanogaster) pb3a | 3.67 ± 8
S. flava pb1a-like | 30.3 ± 26
Or67dGal4, UAS-Sfla Or42a3 at1 | 29.4 ± 17
S. flava pb1b-like | -2.33 ± 32
Or67dGal4, UAS-Spal Or42a at1 | 22.8 ± 9.7
S. montana pb3b-like | 3.67 ± 6.9
S. montana pb1b-like | -8.33 ± 9.7
S. pallida pb3b-like | 5.33 ± 17
Canton-S (D. melanogaster) pb2b | 0.571 ± 8.4
S. hsui pb1a-like | 8.67 ± 7.3
S. hsui pb3a-like | -2 ± 10
Or67dGal4, UAS-Sfla Or42a4 at1 | 29.7 ± 21
S. hsui pb3b-like | -3 ± 1.7
S. pallida pb1b-like | -1 ± 13
